The supplement of paper PMC12350171
Structures can show the parent of a compound that is named as a salt. Values without a mark were called inactive.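 Rule for the calls: active = normalised median growth AUC below 0.1 of DMSO control; inactive = AUC 0.1 or higher.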

These molecules were tested on P. vulgatus WT (assay: growth AUC normalised to DMSO control (median) (fraction of control); higher = less growth inhibition, active = hit call of the paper). Conditions: 20 µM.
Method in brief: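 Area under the growth curve, calculated by the trapezoidal rule up to entry into stationary phase, was normalised to vehicle wells on the same plate. Strains had been passaged twice overnight without oxygen and then grown in mGAM in 96-well plates from OD578 0.01, each with an approved-drug library compound at 20 μM in 1% DMSO. OD578 was read hourly over 24 h in an anaerobic incubator, and the median of three biological replicates is given.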
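Note: active when median AUC fell below 0.1.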

| SMILES | growth AUC normalised to DMSO control |
| --- | --- |
| Cc1cc(/C=C/c2ccc3cc(N(C)C)ccc3[n+]2C)c(C)n1-c1ccccc1 [Pyrvinium pamoate] | 1.08 |
| CCOc1ccc2nc(S(N)(=O)=O)sc2c1 [Ethoxzolamide] | 1 |
| Cc1cc(C#N)cc(C)c1Oc1nc(Nc2ccc(C#N)cc2)nc(N)c1Br [Etravirine] | 1.02 |
| O=C1C(=O)c2ccccc2C(O)=C1C1CCC(c2ccc(Cl)cc2)CC1 (stereo not given) [Atovaquone] | 1.02 |
| CC(C)OC(=O)C(C)(C)Oc1ccc(C(=O)c2ccc(Cl)cc2)cc1 [Fenofibrate] | 1.01 |
| NNc1nncc2ccccc12 [Hydralazine hydrochloride] | 1.04 |
| CC(C)(CO)[C@@H](O)C(=O)NCCC(=O)NCCSSCCNC(=O)CCNC(=O)[C@H](O)C(C)(C)CO [D-Pantethine] | 1.01 |
| O=C1[C@@H]2[C@H]3CC[C@H](C3)[C@@H]2C(=O)N1CCCCN1CCN(c2ncccn2)CC1 [Tandospirone] | 1.05 |
| C[N+](C)(C)C[C@H](O)CC(=O)[O-] [Levocarnitine] | 1.04 |
| O=C(O)c1cc(/N=N/c2ccc(S(=O)(=O)Nc3ccccn3)cc2)ccc1O [Sulfasalazine] | 1.02 |
| COC1=CC(=O)C[C@@H](C)[C@]12Oc1c(Cl)c(OC)cc(OC)c1C2=O [Griseofulvin] | 0.976 |
| Cn1c(=O)c2nc[nH]c2n(C)c1=O [Theophylline monohydrate] | 1.01 |
| CC1=C(C)C(=O)C(C(CCCCCC(=O)O)c2ccccc2)=C(C)C1=O (stereo not given) [Seratrodast] | 0.967 |
| N=C(N)c1ccc(OCCCCCOc2ccc(C(=N)N)cc2)cc1 [Pentamidine isethionate] | 0.749 |
| NS(=O)(=O)c1cc2c(cc1Cl)NC(Cc1ccccc1)NS2(=O)=O (stereo not given) [Benzylhydrochlorothiazide] | 1.1 |
| Cc1cn([C@H]2C[C@H](N=[N+]=[N-])[C@@H](CO)O2)c(=O)[nH]c1=O [Zidovudine] | 0.986 |
| CCOC(=O)c1ccc(C#Cc2ccc3c(c2)C(C)(C)CCS3)nc1 [Tazarotene] | 1.02 |
| COc1ccc2c(c1)c(CC(=O)O)c(C)n2C(=O)c1ccc(Cl)cc1 [Indomethacin] | 1.01 |
| C[C@H]1[C@H](OC(=O)CCC(=O)O)O[C@@H]2O[C@@]3(C)CC[C@H]4[C@H](C)CC[C@@H]1[C@@]24OO3 [Artesunate] | 1 |
| O=c1[nH]cnc2c1ncn2[C@H]1CC[C@@H](CO)O1 [Didanosine] | 0.973 |

| SMILES | growth AUC normalised to DMSO control |
| --- | --- |
| C[C@]12CC[C@@H]3c4ccc(O)cc4CC[C@H]3[C@@H]1C[C@@H](O)[C@@H]2O [Estriol] | 0.978 |
| CN(C/C=C/C#CC(C)(C)C)Cc1cccc2ccccc12 [Terbinafine] | 0.998 |
| COc1cc([C@@H]2c3cc4c(cc3[C@@H](O[C@@H]3O[C@@H]5CO[C@@H](C)O[C@H]5[C@H](O)[C@H]3O)[C@H]3COC(=O)[C@H]23)OCO4)cc(OC)c1O [Etoposide] | 1.09 |
| Nc1c2ccccc2nc2ccccc12 [Aminacrine] | 1.02 |
| CCN1CCN(C(=O)N[C@@H](C(=O)N[C@@H]2C(=O)N3[C@@H]2SC(C)(C)[C@@H]3C(=O)O)c2ccccc2)C(=O)C1=O [Piperacillin sodium salt] | 0.0163 (active) |
| O=C(C1CCCCC1)N1CC(=O)N2CCc3ccccc3C2C1 (stereo not given) [Praziquantel] | 1.03 |
| CC(=O)[C@H]1CC[C@H]2[C@@H]3CCC4=CC(=O)CC[C@]4(C)[C@H]3CC[C@]12C [Progesterone] | 0.612 |
| CN1CC(O)c2cc(N=NC(N)=O)c(O)cc21 (stereo not given) [Carbazochrome] | 1.01 |
| O=c1[nH]c(=O)n([C@H]2C[C@H](O)[C@@H](CO)O2)cc1C(F)(F)F [Trifluridine] | 0.123 |
| CC(C(=O)O)c1ccc2c(c1)CC(=O)c1ccccc1S2 (stereo not given) [Zaltoprofen] | 1.01 |
| C[C@H]1[C@H](NC(=O)/C(=N\OC(C)(C)C(=O)O)c2csc(N)n2)C(=O)N1S(=O)(=O)O [Aztreonam] | 0.134 |
| C=C(CC)C(=O)c1ccc(OCC(=O)O)c(Cl)c1Cl [Ethacrynic acid] | 1.01 |
| O=c1[nH]c(=O)n([C@H]2C[C@H](O)[C@@H](CO)O2)cc1/C=C/Br [Brivudine] | 1.01 |
| CCCCCCOc1ccccc1C(N)=O [Exalamide] | 1.04 |
| Cc1ncc([N+](=O)[O-])n1CCO [Metronidazole] | 0.0126 (active) |
| CCCC(=O)Nc1ncnc2c1ncn2[C@@H]1O[C@@H]2COP(=O)(O)O[C@H]2[C@H]1OC(=O)CCC [Bucladesine sodium salt] | 1.01 |
| CC(C)C[C@H](NC(=O)[C@@H](O)[C@H](N)Cc1ccccc1)C(=O)O [Ubenimex] | 0.535 |
| O=C(Oc1ccccc1)c1ccccc1O [Phenyl salicylate] | 1.06 |
| CC(C)(C)NCC(O)CSc1nc(-c2ccc(C(N)=O)s2)cs1 (stereo not given) [Arotinolol hydrochloride] | 1 |
| Cc1ncc(C[n+]2csc(CCO)c2C)c(N)n1 [Thiamine hydrochloride] | 0.981 |
